In PubChem BioAssay (Tox21):
Results filed as inconclusive are left out. Active and inactive are the calls of the source. Unless noted, calls follow the shape of the dose curve; as a rule, active = well fitted curve in the direction sought with a large enough effect in the repeat runs; inconclusive = weak or mixed curves; inactive = no such curve, though single readings can be large; an effect the other way counts as inactive or inconclusive.

Legend:
[1] = target: Estrogen receptor (Homo sapiens) (UniProt P03372); test: qHTS assay to identify small molecule agonists of the estrogen receptor alpha (ER-alpha) signaling pathway in the presence of an antagonist (AID 1259383; calls by dose curve; also: top concentration of the series differs between compounds; nearly all actives have a fitted effect of over 15% in size)
How it was run: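 ER-alpha agonism measured under antagonist challenge: 10.0nM ICI-182,780 (final) plus compound, 15 concentrations, 22hr, VM7Luc4E2 ERE-luciferase cells. Read by luminescence.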

[2] = qHTS assay to identify small molecule agonists or antagonists of the thyroid stimulating hormone receptor (TSHR) signaling pathway - wild type cell line counter screen (AID 1259384; calls by dose curve)
How it was run: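 Counter screen in untransfected Hek293: compounds (15-point titration, triplicate) plus phosphodiesterase inhibitor Ro20-1724 added after 18 h plating; 30 min RT. Intracellular cAMP via competitive d2/cryptate immunoassay, 1 h incubation.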

[3] = target: Thyrotropin receptor (Homo sapiens) (UniProt P16473); test: qHTS assay to identify small molecule antagonists of the thyroid stimulating hormone receptor (TSHR) signaling pathway (AID 1259385; calls by dose curve; also: nearly all actives have a fitted effect of over 20% in size)
How it was run: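 Antagonist mode: compound-treated TSHR-expressing HEK293 cells were stimulated with 1.5 ng/mL TSH (final) in presence of Ro20-1724 for 30 min at RT. HTRF cAMP detection after 1 h; each compound tested at 15 concentrations, triplicate.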

[4] = qHTS assay to identify small molecule agonists of the estrogen receptor alpha (ER-alpha) signaling pathway in the presence of an antagonist - cell viability counter screen (AID 1259386);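 also: series mostly up to about 92 µM; cells exposed to compounds for 22 h at 37 °C before the viability read; nearly all actives have a fitted effect of over 30% in size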
How it was run: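 Steps: 5-day stripped-FBS culture; seed and incubate 24hr; add ICI-182,780 (10.0nM final); pin 15-point compound titration; incubate 22hr at 37C; add CellTiter-Fluor at 21hr; read fluorescence.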

[5] = target: Progesterone receptor (Homo sapiens) (UniProt P06401); test: qHTS assay to identify small molecule agonists of the progesterone receptor (PR) signaling pathway (AID 1346784; calls by dose curve; also: nearly all actives have a fitted effect of over 30% in size; also: potency is read from the fitted curve at half-maximal effect)
How it was run: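 Reporter assay, GripTite PR-UAS-bla HEK 293T cells: 16 hr exposure to DMSO-dissolved compounds at 37C, 5% CO2, in steroid-depleted (2% charcoal-stripped FBS) medium; beta-lactamase measured by FRET fluorescence.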

[6] = target: Progesterone receptor (Homo sapiens) (UniProt P06401); test: qHTS assay to identify small molecule antagonists of the progesterone receptor (PR) signaling pathway (AID 1346795; active = well fitted inhibition curve with a large enough effect in the signal ratio in the repeat runs, not every such curve was filed as active; the % refers to the signal ratio)
How it was run: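 Stimulus R5020 at 1 nM final; cells HEK293T PR-UAS-bla; medium with 2% charcoal-stripped FBS; compound exposure 16 hr at 37C, 5% CO2; detection by FRET beta-lactamase substrate, 2 hr, room temperature.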

[7] = qHTS assay to identify small molecule agonists of the progesterone receptor (PR) signaling pathway - cell viability counter screen (AID 1346799; calls by dose curve; also: nearly all actives have a fitted effect of over 45% in size)
How it was run: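 Multiplexed viability read: CellTiter-Glo luminescence, 30 min RT, following LiveBLAzer FRET measurement on PR-UAS-bla HEK293T cells exposed to compounds 16 hr.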

[8] = qHTS assay to identify small molecule antagonists of the TGF-beta/Smad signaling pathway - cell viability counter screen (AID 1346824); also: nearly all actives have a fitted effect of over 50% in size
How it was run: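 Cytotoxicity counter-screen run in the same wells as the beta-lactamase Smad reporter read: CellTiter-Glo luminescence after 30 min at room temperature. HEK 293T SBE-bla cells had 5 hr compound exposure at 37 C with TGF-beta1 (0.25 ng/mL stock).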

[9] = qHTS assay to identify small molecule agonists of the TGF-beta/Smad signaling pathway - cell viability counter screen (AID 1346829); also: top concentration of the series differs between compounds; nearly all actives have a fitted effect of over 45% in size
How it was run: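 Same-well cytotoxicity: CellTiter-Glo added after the 2 hr room-temperature beta-lactamase substrate step, luminescence measured 30 min later; cells had 5 hr of compound at 37 C.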

[10] = qHTS assay to identify small molecule agonists of the TGF-beta/Smad signaling pathway (AID 1346859; active = well fitted activation curve with a large enough effect in the signal ratio in the repeat runs, not every such curve was filed as active; the % refers to the signal ratio; also: series mostly up to about 77 µM)
How it was run: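 Screening used HEK 293T SBE-bla cells at 4,000/well. Test agents: 5 hr, 37 C. Detection: FRET substrate, 2 hr RT, then excitation 405 nm with emissions at 460 and 530 nm.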

[11] = target: Thyrotropin-releasing hormone receptor (Homo sapiens) (UniProt P34981); test: qHTS assay to identify small molecule antagonists of the thyrotropin-releasing hormone receptor (TRHR) signaling pathway (AID 1346877; active = well fitted inhibition curve with a large enough effect in the repeat runs, not every such curve was filed as active; also: series mostly up to about 51 µM)
How it was run: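 Human TRHR in HEK293 cells; inhibition of the intracellular calcium rise triggered by 1 nM TRH was followed by fluorescence over 3 min. Compounds were run at 15 concentrations, three replicates each.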

[12] = target: Thyrotropin-releasing hormone receptor (Homo sapiens) (UniProt P34981); test: qHTS assay to identify small molecule agonists of the thyrotropin-releasing hormone receptor (TRHR) signaling pathway (AID 1346891; calls by dose curve; also: series mostly up to about 58 µM)
How it was run: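 Readout was intracellular calcium fluorescence in TRHR-Hek293 cells. Cells were incubated 18 h, dye-loaded 2 h at 37 °C, and treated with compound in agonist mode.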

[13] = Human pregnane X receptor (PXR) small molecule agonists, qHTS cell viability counter screen (AID 1346977); also: nearly all actives have a fitted effect of over 50% in size
How it was run: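 In each well, the PXR reporter HepG2 line was checked for viability: CellTiter-Fluor reagent added 23hr post-dosing, fluorescence read after 1hr incubation at 37C.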

[14] = Caspase-3/7 induction in HepG2 cells by small molecules, qHTS assay (AID 1346978); also: nearly all actives have a fitted effect of over 15% in size
How it was run: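 Caspase-3/7 induction was measured by Caspase-Glo 3/7 luminescence (30 min, room temperature) after a 17 hr compound exposure of wild-type HepG2 cells seeded at 2,000 per well and pre-incubated 5 hr.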

[15] = Caspase-3/7 induction in CHO-K1 cells by small molecules, qHTS cell viability counter screen (AID 1346979); also: nearly all actives have a fitted effect of over 35% in size
How it was run: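 Following a 5hr settling period, CHO-K1 cells at 1,500 per well received DMSO-dissolved compounds. Cell viability was quantified 16hr later by CellTiter-Fluor fluorescence, measured after 1hr with reagent at 37C.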

[16] = Caspase-3/7 induction in CHO-K1 cells by small molecules, qHTS assay (AID 1346980); also: nearly all actives have a fitted effect of over 15% in size
How it was run: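 Luminescent Caspase-Glo 3/7 read (30min, room temperature) quantified apoptosis induction. Cells were wild-type CHO-K1, treated with compound for 17hr at 37 C and 5% CO2.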

[17] = Caspase-3/7 induction in HepG2 cells by small molecules, qHTS cell viability counter screen (AID 1346981); also: series mostly up to about 92 µM; nearly all actives have a fitted effect of over 30% in size
How it was run: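 The parent HepG2 line is plated at 2,000 cells per well and rested 5 hr before compound pinning from DMSO stocks. Following a 16-hr treatment at 37 C, a fluorogenic live-cell substrate (CellTiter-Fluor) reports viability after 1 hr.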

[18] = target: Nuclear receptor subfamily 1 group I member 2 (Homo sapiens) (UniProt O75469); test: Human pregnane X receptor (PXR) small molecule agonists, qHTS assay (AID 1346982); also: nearly all actives have a fitted effect of over 35% in size
How it was run: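 After plating in 5% charcoal-stripped FBS and a 5 hr rest, PXR-Luc HepG2 cells received compounds in DMSO. Following 24 hr at 37 C, ONE-Glo was added and light output read.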

[19] = qHTS assay to identify small molecule antagonists of the progesterone receptor (PR) signaling pathway - cell viability counter screen (AID 1346798); also: series mostly up to about 92 µM; nearly all actives have a fitted effect of over 50% in size
How it was run: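 In the same plates used for the beta-lactamase readout, cell viability of compound- and R5020-treated PR-UAS-bla HEK293T cells (16 hr, 37C) was assessed by CellTiter-Glo luminescence.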

[20] = target: Nuclear receptor subfamily 1 group I member 2 (Rattus norvegicus) (UniProt Q9R1A7); test: Rat pregnane X receptor (rPXR) activation by small molecules, qHTS assay (AID 1346983); details: rPXR luciferase reporter cells, One-Glo luminescence, 24 h; max activation: hits give high values; also: nearly all actives have a fitted effect of over 20% in size
How it was run: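 Luminescent readout (One-Glo luciferase, 30 min room temperature) followed 24 hr compound treatment at 37 C of rPXR cells plated 2,000 per well and preincubated 5hr; qHTS format with compounds delivered in DMSO.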
% is scaled to controls: 0 for no effect and ±100 for the full control effect.

Sequence of Thyrotropin receptor (Homo sapiens) (P16473 whole entry, looked up): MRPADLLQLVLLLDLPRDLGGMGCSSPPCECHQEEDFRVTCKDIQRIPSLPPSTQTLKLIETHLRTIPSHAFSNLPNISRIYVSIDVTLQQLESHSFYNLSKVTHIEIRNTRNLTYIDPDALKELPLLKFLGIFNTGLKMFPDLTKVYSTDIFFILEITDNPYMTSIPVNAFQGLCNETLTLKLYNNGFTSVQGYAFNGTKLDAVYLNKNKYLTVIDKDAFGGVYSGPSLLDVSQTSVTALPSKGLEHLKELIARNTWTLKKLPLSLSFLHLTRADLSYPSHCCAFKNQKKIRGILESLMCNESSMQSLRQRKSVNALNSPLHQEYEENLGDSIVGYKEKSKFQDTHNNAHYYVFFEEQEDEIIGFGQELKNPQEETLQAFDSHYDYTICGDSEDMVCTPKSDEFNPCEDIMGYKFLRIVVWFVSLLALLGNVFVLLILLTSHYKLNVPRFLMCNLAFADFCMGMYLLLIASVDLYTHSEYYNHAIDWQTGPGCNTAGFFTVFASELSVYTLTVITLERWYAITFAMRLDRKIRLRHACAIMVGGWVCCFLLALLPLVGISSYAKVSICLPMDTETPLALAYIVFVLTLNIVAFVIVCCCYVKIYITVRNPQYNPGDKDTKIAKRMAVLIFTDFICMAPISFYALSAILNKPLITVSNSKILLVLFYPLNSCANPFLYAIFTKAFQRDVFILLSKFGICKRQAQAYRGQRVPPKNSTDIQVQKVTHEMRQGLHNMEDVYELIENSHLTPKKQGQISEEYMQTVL
Sequence of Progesterone receptor (Homo sapiens) (P06401 whole entry, looked up): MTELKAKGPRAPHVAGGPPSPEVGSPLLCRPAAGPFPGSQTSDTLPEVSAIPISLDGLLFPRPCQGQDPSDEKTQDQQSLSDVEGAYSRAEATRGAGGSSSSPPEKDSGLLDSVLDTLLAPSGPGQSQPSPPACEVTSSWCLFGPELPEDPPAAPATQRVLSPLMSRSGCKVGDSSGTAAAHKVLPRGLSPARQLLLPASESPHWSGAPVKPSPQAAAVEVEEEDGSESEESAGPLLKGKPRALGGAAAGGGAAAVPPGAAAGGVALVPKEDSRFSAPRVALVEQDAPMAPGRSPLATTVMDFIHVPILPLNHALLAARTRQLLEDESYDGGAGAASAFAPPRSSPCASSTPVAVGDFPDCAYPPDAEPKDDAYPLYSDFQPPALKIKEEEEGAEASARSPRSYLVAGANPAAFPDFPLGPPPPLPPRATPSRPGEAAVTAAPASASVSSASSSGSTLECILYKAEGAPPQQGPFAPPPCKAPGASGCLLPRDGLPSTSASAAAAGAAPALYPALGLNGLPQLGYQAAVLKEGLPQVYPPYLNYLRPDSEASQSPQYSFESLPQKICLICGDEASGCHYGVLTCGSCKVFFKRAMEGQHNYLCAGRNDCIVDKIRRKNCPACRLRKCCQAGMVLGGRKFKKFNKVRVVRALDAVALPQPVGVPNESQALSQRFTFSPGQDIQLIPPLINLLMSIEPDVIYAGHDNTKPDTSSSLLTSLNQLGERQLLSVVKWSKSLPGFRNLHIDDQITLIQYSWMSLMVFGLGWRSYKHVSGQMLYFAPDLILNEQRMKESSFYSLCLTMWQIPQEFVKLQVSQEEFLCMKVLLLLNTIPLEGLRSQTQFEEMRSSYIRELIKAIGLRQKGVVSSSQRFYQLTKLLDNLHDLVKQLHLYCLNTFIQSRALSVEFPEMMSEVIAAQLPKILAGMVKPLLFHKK
Sequence of Thyrotropin-releasing hormone receptor (Homo sapiens) (P34981 whole entry, looked up): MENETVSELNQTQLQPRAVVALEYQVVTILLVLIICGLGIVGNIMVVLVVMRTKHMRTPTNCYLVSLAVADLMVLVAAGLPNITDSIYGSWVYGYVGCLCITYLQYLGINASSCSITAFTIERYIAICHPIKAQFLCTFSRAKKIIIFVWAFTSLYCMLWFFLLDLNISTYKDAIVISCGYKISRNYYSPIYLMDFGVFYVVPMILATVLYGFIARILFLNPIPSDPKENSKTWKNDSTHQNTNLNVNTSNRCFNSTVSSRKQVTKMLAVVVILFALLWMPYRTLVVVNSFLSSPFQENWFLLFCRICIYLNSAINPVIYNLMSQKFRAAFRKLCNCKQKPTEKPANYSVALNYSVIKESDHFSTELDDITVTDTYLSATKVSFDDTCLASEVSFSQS
Sequence of Estrogen receptor (Homo sapiens) (P03372 whole entry, looked up): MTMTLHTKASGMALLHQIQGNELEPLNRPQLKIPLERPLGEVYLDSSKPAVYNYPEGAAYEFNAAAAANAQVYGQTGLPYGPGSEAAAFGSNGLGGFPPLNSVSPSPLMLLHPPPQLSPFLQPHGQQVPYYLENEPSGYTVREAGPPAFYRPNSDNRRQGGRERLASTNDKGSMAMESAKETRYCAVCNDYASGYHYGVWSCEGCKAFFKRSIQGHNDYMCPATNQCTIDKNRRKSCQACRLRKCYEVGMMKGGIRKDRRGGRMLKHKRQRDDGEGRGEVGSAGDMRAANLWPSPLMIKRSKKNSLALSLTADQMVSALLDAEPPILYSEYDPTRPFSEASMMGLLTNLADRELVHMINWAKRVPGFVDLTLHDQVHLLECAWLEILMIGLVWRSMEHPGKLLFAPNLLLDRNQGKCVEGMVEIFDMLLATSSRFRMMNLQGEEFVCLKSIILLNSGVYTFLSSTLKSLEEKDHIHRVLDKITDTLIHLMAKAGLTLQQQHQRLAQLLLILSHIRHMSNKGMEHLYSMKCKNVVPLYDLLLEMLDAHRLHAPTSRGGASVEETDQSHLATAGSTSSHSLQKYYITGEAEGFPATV
Sequence of Nuclear receptor subfamily 1 group I member 2 (Rattus norvegicus) (Q9R1A7 whole entry, looked up): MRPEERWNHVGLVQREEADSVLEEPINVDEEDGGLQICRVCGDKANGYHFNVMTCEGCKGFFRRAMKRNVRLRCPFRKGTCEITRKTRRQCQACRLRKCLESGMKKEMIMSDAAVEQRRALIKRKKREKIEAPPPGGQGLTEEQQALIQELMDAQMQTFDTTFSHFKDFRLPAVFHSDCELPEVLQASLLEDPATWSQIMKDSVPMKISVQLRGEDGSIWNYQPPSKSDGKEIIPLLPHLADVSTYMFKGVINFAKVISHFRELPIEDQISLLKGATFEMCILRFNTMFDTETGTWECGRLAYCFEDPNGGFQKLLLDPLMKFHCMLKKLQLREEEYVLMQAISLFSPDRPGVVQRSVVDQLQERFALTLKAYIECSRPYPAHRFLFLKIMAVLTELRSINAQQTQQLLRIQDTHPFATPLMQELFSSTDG
Sequence of Nuclear receptor subfamily 1 group I member 2 (Homo sapiens) (O75469 whole entry, looked up): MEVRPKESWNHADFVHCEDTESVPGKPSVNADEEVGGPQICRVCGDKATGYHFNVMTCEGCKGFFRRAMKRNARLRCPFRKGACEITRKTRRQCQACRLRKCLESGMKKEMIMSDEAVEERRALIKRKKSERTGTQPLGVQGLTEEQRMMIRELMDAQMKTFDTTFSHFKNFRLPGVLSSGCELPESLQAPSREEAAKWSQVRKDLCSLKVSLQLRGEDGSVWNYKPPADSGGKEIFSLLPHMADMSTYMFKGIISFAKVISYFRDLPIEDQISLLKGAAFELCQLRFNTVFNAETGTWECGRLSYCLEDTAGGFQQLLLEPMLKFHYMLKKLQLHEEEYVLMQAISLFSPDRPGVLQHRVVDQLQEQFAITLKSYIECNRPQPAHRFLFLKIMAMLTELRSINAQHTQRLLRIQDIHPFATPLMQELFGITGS

CC(=O)OC(C)c1ccccc1 (centres undefined)
inactive: outcome [1] | outcome [2] | outcome [3] | Potency [4] | Potency [5] | Potency [6] | Potency [7] | outcome [8] | outcome [9] | outcome [10] | outcome [11] | outcome [12] | Potency [13] | outcome [14] | Potency [15] | outcome [16] | Potency [17] | Potency [18]

CCCCCCCCOC(C)=O
inactive: outcome [1] | outcome [2] | outcome [3] | Potency [4] | Potency [5] | Potency [6] | Potency [19] | outcome [8] | outcome [9] | outcome [10] | Potency [13] | outcome [14] | Potency [15] | Potency [17] | Potency [18]

O=C(O)c1ccc(OCCN2CCCCC2)cc1
inactive: outcome [1] | outcome [2] | outcome [3] | Potency [4] | Potency [5] | Potency [6] | Potency [19] | Potency [7] | outcome [8] | outcome [9] | outcome [10] | Potency [13] | outcome [14] | Potency [15] | outcome [16] | Potency [18]

CCN1CN(CC)CN(CC)C1
inactive: outcome [1] | outcome [2] | outcome [3] | Potency [4] | Potency [5] | Potency [6] | Potency [7] | outcome [8] | outcome [9] | outcome [10] | outcome [11] | outcome [12] | Potency [13] | outcome [14] | Potency [15] | outcome [16] | Potency [17] | Potency [18]

O=C1OC(=O)c2ccccc21
inactive: outcome [1] | outcome [2] | outcome [3] | Potency [4] | Potency [6] | Potency [19] | outcome [8] | outcome [9] | outcome [11] | outcome [12] | Potency [13] | outcome [14] | outcome [16] | Potency [18]
active: Potency [5] 60.8 µM

CC(=O)OC(C(=O)c1ccccc1)c1ccccc1 (centres undefined)
inactive: outcome [1] | outcome [2] | outcome [3] | Potency [4] | Potency [5] | Potency [6] | Potency [19] | Potency [7] | outcome [8] | outcome [9] | outcome [10] | Potency [13] | outcome [14] | Potency [15] | outcome [16] | Potency [17]

Cc1cccc(Nc2ccncc2S(=O)(=O)NC(=O)NC(C)C)c1
inactive: outcome [1] | outcome [2] | outcome [3] | Potency [4] | Potency [5] | Potency [6] | Potency [19] | Potency [7] | outcome [8] | outcome [9] | outcome [10] | Potency [13] | outcome [14] | outcome [16] | max activation [20] -0.7%

COC(=O)CCC(=O)O
inactive: outcome [1] | outcome [2] | outcome [3] | Potency [4] | Potency [5] | Potency [6] | Potency [19] | Potency [7] | outcome [8] | outcome [9] | outcome [10] | Potency [13] | outcome [14] | Potency [15] | outcome [16] | Potency [17] | Potency [18]

CC(=O)c1ccc2c(c1)CCCC2
inactive: outcome [1] | outcome [2] | outcome [3] | Potency [4] | Potency [5] | Potency [6] | Potency [19] | Potency [7] | outcome [8] | outcome [9] | outcome [10] | Potency [13] | outcome [14] | Potency [15] | outcome [16] | Potency [17] | Potency [18]

CCCCOC(=O)C(C)OC(=O)CCC (centres undefined)
inactive: outcome [1] | outcome [2] | outcome [3] | Potency [4] | Potency [5] | Potency [6] | Potency [19] | Potency [7] | outcome [9] | Potency [13] | outcome [14] | Potency [15] | outcome [16] | Potency [17] | Potency [18]

Cc1cc(C)cc([N+](=O)[O-])c1
inactive: outcome [1] | outcome [2] | outcome [3] | Potency [4] | Potency [5] | Potency [6] | Potency [19] | Potency [7] | outcome [8] | outcome [9] | outcome [10] | Potency [13] | outcome [14] | Potency [15] | outcome [16] | Potency [17] | Potency [18]

CC(C)(CO)[C@@H](O)C(=O)NCCCO
inactive: outcome [1] | outcome [2] | outcome [3] | Potency [4] | Potency [5] | Potency [6] | Potency [19] | outcome [8] | outcome [9] | outcome [10] | Potency [13] | outcome [14] | outcome [16] | Potency [17] | Potency [18] | max activation [20] -0.489%

O=CN1CCOCC1
inactive: outcome [1] | outcome [2] | outcome [3] | Potency [4] | Potency [5] | Potency [6] | Potency [19] | Potency [7] | outcome [8] | outcome [9] | outcome [11] | outcome [12] | Potency [13] | outcome [14] | Potency [15] | outcome [16] | Potency [17] | Potency [18]

Nc1ccc(C(=O)OCC(O)CO)cc1 (centres undefined)
inactive: outcome [1] | outcome [2] | outcome [3] | Potency [4] | Potency [5] | Potency [6] | Potency [19] | outcome [8] | outcome [9] | outcome [11] | outcome [12] | Potency [13] | outcome [14] | Potency [15] | outcome [16] | Potency [17] | Potency [18]

O=C(O)/C=C/c1ccccc1
inactive: outcome [1] | outcome [2] | outcome [3] | Potency [4] | Potency [5] | Potency [6] | Potency [19] | Potency [7] | outcome [8] | outcome [9] | outcome [11] | outcome [12] | Potency [13] | outcome [14] | Potency [15] | Potency [18] | max activation [20] -6.4%

CCCCCCCCCCCCCCCCCCN(C)C
inactive: outcome [1] | outcome [2] | outcome [3] | Potency [4] | Potency [5] | Potency [6] | Potency [19] | Potency [7] | outcome [8] | outcome [9] | outcome [10] | Potency [13] | outcome [14] | outcome [16] | Potency [18]

CCC1COC(=O)O1 (centres undefined)
inactive: outcome [1] | outcome [2] | outcome [3] | Potency [4] | Potency [5] | Potency [6] | Potency [19] | Potency [7] | outcome [8] | outcome [9] | outcome [11] | outcome [12] | Potency [13] | outcome [14] | Potency [15] | Potency [17] | Potency [18]
